# Laboratory results from the supplement of paper PMC12067093, “Discovery and optimisation of a covalent ligand for TRIM25 and its application to targeted protein ubiquitination” (Chemical Science, 2025).
# About 21,000 targets were measured; listed, in parts, are those with the largest changes and a random draw of the rest.
# Biological target: SLTM_Q9NWH9_107_KHEADELSGDASVEDDAFIKDCELENQEAHEQDGNDELK (UniProt Q9NWH9)
# Test: probe-labelled cysteine peptide fold change vs DMSO (competition) (log2 fold change); higher = less target engagement (more negative = stronger competition)
# Conditions: THP-1, incubation time: 4 h
# 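Further: competitive profiling in live THP-1 cells: cysteine peptides tagged with an iodoacetamide desthiobiotin (IA-DTB) probe, intensity after compound treatment relative to DMSO-treated cells.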
# UniProt Q9NWH9, sequence (Q9NWH9 whole entry, looked up): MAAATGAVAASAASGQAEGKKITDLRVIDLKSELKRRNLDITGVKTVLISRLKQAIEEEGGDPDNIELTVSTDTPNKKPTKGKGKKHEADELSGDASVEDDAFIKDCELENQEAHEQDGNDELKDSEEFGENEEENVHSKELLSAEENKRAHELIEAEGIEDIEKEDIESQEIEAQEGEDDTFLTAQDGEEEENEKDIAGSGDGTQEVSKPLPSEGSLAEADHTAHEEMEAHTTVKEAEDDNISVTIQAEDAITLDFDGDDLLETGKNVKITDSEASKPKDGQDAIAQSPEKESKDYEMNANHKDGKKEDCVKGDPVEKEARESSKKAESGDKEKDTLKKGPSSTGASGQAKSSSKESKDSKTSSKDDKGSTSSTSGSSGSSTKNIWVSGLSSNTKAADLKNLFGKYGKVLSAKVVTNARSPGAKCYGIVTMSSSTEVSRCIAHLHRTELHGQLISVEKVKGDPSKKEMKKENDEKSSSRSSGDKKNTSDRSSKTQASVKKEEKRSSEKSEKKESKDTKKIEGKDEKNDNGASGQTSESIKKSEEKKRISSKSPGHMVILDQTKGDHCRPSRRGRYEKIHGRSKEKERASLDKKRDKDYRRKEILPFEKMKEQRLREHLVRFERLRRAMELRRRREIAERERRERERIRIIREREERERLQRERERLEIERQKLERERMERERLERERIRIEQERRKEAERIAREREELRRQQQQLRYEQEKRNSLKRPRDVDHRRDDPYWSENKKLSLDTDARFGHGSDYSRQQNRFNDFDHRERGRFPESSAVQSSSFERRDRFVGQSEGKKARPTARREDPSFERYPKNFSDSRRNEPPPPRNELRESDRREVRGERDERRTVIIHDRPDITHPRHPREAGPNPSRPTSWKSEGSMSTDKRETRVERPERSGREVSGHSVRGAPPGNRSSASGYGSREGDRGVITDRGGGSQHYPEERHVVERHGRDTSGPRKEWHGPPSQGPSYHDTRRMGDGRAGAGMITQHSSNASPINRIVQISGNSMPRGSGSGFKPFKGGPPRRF
smiles,measurement,setting,value
Cc1cc(C(=O)N2CCCN(C(=O)CCl)CC2)ccc1-c1ccccc1 [compound 10],probe-labelled cysteine peptide fold change,10 µM,0.0217
same,probe-labelled cysteine peptide fold change,50 µM,-1.37
